Here are results for 40 compounds from publication PMC7826789 (International Journal of Molecular Sciences, 2021).
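Note: KINOMEscan scanMAX binding as percent activity remaining versus control; lower means stronger binding.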

For the first test, the system named is ABL1(F317I)-phosphorylated. The note with it: Compound Concentration (nM):1000.
In the case of `Cc1cc(O)cc(C)c1/C=C/c1cncc(C(N)=O)c1` [GW435821X], the “Percent Control” value was 32%.

Regarding `COc1ccc2cc(-c3c(-c4ccncc4)nc(-c4ccc(S(C)(=O)=O)cc4C)n3C)ccc2c1` [SB-633825], the “Percent Control” value is reported as 65%.

Regarding `COc1cc2ncn(-c3cc(O[C@H](C)c4ccccc4Cl)c(C(N)=O)s3)c2cc1OC` [GSK237701A], the “Percent Control” value was 86%.

Regarding `COC(=O)Nc1nc2ccc(Oc3ccc(NC(=O)Nc4cc(C(F)(F)F)ccc4F)cc3)cc2s1.Cl` [GW693917A], the “Percent Control” value stood at 36%.

As to `COc1cc2ncnc(Nc3ccc4c(cnn4Cc4ccccc4)c3)c2cc1OC.Cl` [GW282449A], the “Percent Control” value is reported as 81%.

With `C/C(Nc1ccc(S(N)(=O)=O)cc1)=C1/C(=O)Nc2ccccc21` [GW335962X], the “Percent Control” value came to 83%.

`Cl.O=C(Nc1ccc(Oc2ccc3[nH]c(NC(=O)c4ccccc4)nc3c2)cc1)Nc1cc(C(F)(F)F)ccc1F` [GW709042A]: the “Percent Control” value worked out at 76%.

As for `CCc1ccc(Oc2nccc(-c3c(-c4ccc(F)cc4)ncn3C3CCNCC3)n2)cc1` [SB-242719], the “Percent Control” value is given as 80%.

As to `COc1cc(N2CCN(C(C)C)CC2)ccc1Nc1nc(Nc2ccc(F)cc2C(=O)NC[C@@H](O)CO)c2cc[nH]c2n1` [GSK1392956A], the “Percent Control” value is given as 87%.

With `O=C(Nc1n[nH]c2nc(-c3ccc(O)cc3)c(Br)cc12)C1CC1` [SB-725317], the “Percent Control” value is recorded as 80%.

Consider `O=C1Nc2ccc(C(=O)c3ccco3)cc2C1=Cc1cc(Cl)c(O)c(Cl)c1` [GW406108X], for which the “Percent Control” value came to 79%.

With `COc1cccc(-n2ncc3c(N/N=C/c4ccncc4)ncnc32)c1` [GW784752X], the “Percent Control” value turned out to be 78%.

As to `NS(=O)(=O)c1ccc(N/N=C2\C(=O)Nc3ccc(C(=O)NCc4ccncc4)cc32)cc1` [GW300657X], the “Percent Control” value was found to be 81%.

`Nc1ncnc2occ(-c3ccc(NC(=O)Nc4cc(C(F)(F)F)ccc4F)cc3)c12` [GW770249X]: the “Percent Control” value is given as 61%.

Turning to `NS(=O)(=O)c1ccc(N/N=C2\C(=O)Nc3ccc(Cl)cc32)cc1` [GW280670X], the “Percent Control” value is listed as 96%.

Take `COc1cccc(-c2c[nH]c3c(N/N=C/c4ccncc4)ncnc23)c1` [GW814408X]: the “Percent Control” value stood at 66%.

As to `COc1ccccc1-c1cc(/C=C2\C(=O)Nc3ncc(Br)cc32)cc(Br)c1O` [GW442130X], the “Percent Control” value was 100%.

In the case of `CC(C)COC(=O)c1ccc2c(c1)/C(=C/Nc1ccc(S(N)(=O)=O)cc1)C(=O)N2` [GW416981X], the “Percent Control” value turned out to be 83%.

For `CC1=C(C(=O)Nc2ccc3[nH]ncc3c2)C(c2ccc(Cl)c(Cl)c2)CC(=O)N1` (centres unmarked) [GSK299115A], the “Percent Control” value is recorded as 72%.

For the compound `COc1ccc(COc2ccc(Cc3cnc(N)nc3N)cc2OC)cc1` [GW632580X], the “Percent Control” value was 95%.

Turning to `COc1cc(C=NNc2ncnc3c2cnn3-c2ccccc2)ccc1O` [GW513184X], the “Percent Control” value was found to be 92%.

Regarding `Cl.O=C(O[C@H]1CN[C@H](C#Cc2cc3ncnc(Nc4ccc5c(cnn5Cc5ccccc5)c4)c3s2)C1)N1CCOCC1` [GSK200398A], the “Percent Control” value is 85%.

The test system of a further test is ABL1(F317L)-nonphosphorylated. Particulars: Compound Concentration (nM):1000.
On to `COc1cc(/C=N/Nc2ncnc3[nH]ncc23)ccc1O` [GW578748X], for which the “Percent Control” value came out at 56%.

Regarding `NS(=O)(=O)c1ccc(N/N=C2\C(=O)Nc3ccc(-c4cnco4)cc32)cc1` [GW276655], the “Percent Control” value is reported as 75%.

Regarding `CN1CCN(C(=O)c2ccc(NC(=O)Nc3ccc(N(C)c4ccnc(Nc5ccc(CS(C)(=O)=O)cc5)n4)cc3)cc2)CC1.Cl` [GW830263A], the “Percent Control” value amounted to 51%.

Turning to `CCS(=O)(=O)c1ccc(OC)c(Nc2ncc(-c3cccc(OC)c3)o2)c1` [GW580509X], the “Percent Control” value was determined as 45%.

As for `Cl.O=S1CCN(Cc2ccc(-c3ccc4ncnc(Nc5ccc(OCc6ccccc6)c(F)c5)c4c3)o2)CC1` [GW576924A], the “Percent Control” value was determined as 100%.

In the case of `CC1=C(C(=O)Nc2ccc3[nH]ncc3c2)C(c2ccc3ccccc3c2)CC(=O)N1` (centres unmarked) [GSK270822A], the “Percent Control” value is listed as 87%.

Take `COc1ccc2c(-c3ccnc(Nc4cccc(OC(F)(F)F)c4)n3)cnn2n1` [GW810372X]: the “Percent Control” value amounted to 100%.

Turning to `Cl.O=C(Nc1ccc(Oc2ccc3[nH]c(NC(=O)c4ccco4)nc3c2)cc1)Nc1cc(C(F)(F)F)ccc1F` [GW683134A], the “Percent Control” value was found to be 6.8%.

For `CN(C)c1cc2c(Nc3ccc4c(cnn4Cc4ccccc4)c3)ncnc2cn1` [GW282974X], the “Percent Control” value worked out at 99%.

Take `CCS(=O)(=O)c1ccc(OC)c(Nc2ncc(-c3cccc(F)c3)o2)c1` [GW621970X]: the “Percent Control” value is 47%.

For `COc1cc(C)c(N(C)C(=O)CN(C)C)cc1Nc1nc(Nc2cccc(F)c2C(N)=O)c2cc[nH]c2n1` [GSK2219385], the “Percent Control” value turned out to be 100%.

Regarding `Cl.c1ccc(Cc2nc3ccc(Nc4ncnc5ccccc45)cc3[nH]2)cc1` [GR269666A], the “Percent Control” value was determined as 100%.

For the compound `COc1ccc2[nH]c3c4[nH]c5ccc(OC)cc5c4c4c(c3c2c1)C(=O)NC4=O` [GW296115X], the “Percent Control” value came to 84%.

As to `CCn1c(-c2nonc2N)nc2c(C#CC(C)(C)O)nc(OCCNC)cc21.Cl` [GSK949675], the “Percent Control” value is 100%.

`CN(C)CCNC(=O)Nc1ccc(N(C)c2ccnc(Nc3ccc(CS(C)(=O)=O)cc3)n2)cc1.Cl` [GW830900A]: the “Percent Control” value stood at 91%.

As for `NS(=O)(=O)c1ccc(N/N=C2\C(=O)Nc3ccc(C(=O)NCCc4c[nH]cn4)cc32)cc1` [GW300660X], the “Percent Control” value was determined as 98%.

With `C[C@@H](Oc1cc(-n2cnc3ccc(OC4CCN(C)CC4)cc32)sc1C(N)=O)c1ccccc1Cl` [GSK579289A], the “Percent Control” value is listed as 100%.

For the compound `NS(=O)(=O)c1ccc(Nc2ncc(-c3ccccc3)o2)cc1` [GW572399X], the “Percent Control” value stood at 86%.

Regarding `Cc1cc(O)cc(C)c1/C=C/c1cncc(C(N)=O)c1` [GW435821X], the “Percent Control” value was 37%.

Regarding `COc1ccc2cc(-c3c(-c4ccncc4)nc(-c4ccc(S(C)(=O)=O)cc4C)n3C)ccc2c1` [SB-633825], the “Percent Control” value is given as 83%.

Consider `COc1cc2ncn(-c3cc(O[C@H](C)c4ccccc4Cl)c(C(N)=O)s3)c2cc1OC` [GSK237701A], for which the “Percent Control” value is on record as 92%.

As to `COC(=O)Nc1nc2ccc(Oc3ccc(NC(=O)Nc4cc(C(F)(F)F)ccc4F)cc3)cc2s1.Cl` [GW693917A], the “Percent Control” value is given as 3.6%.

Consider `COc1cc2ncnc(Nc3ccc4c(cnn4Cc4ccccc4)c3)c2cc1OC.Cl` [GW282449A], for which the “Percent Control” value was 93%.

With `C/C(Nc1ccc(S(N)(=O)=O)cc1)=C1/C(=O)Nc2ccccc21` [GW335962X], the “Percent Control” value is listed as 100%.

`Cl.O=C(Nc1ccc(Oc2ccc3[nH]c(NC(=O)c4ccccc4)nc3c2)cc1)Nc1cc(C(F)(F)F)ccc1F` [GW709042A]: the “Percent Control” value was determined as 26%.

In the case of `CCc1ccc(Oc2nccc(-c3c(-c4ccc(F)cc4)ncn3C3CCNCC3)n2)cc1` [SB-242719], the “Percent Control” value is 100%.

As to `COc1cc(N2CCN(C(C)C)CC2)ccc1Nc1nc(Nc2ccc(F)cc2C(=O)NC[C@@H](O)CO)c2cc[nH]c2n1` [GSK1392956A], the “Percent Control” value is 95%.

`O=C(Nc1n[nH]c2nc(-c3ccc(O)cc3)c(Br)cc12)C1CC1` [SB-725317]: the “Percent Control” value came to 100%.

As to `O=C1Nc2ccc(C(=O)c3ccco3)cc2C1=Cc1cc(Cl)c(O)c(Cl)c1` [GW406108X], the “Percent Control” value is listed as 100%.

With `COc1cccc(-n2ncc3c(N/N=C/c4ccncc4)ncnc32)c1` [GW784752X], the “Percent Control” value came to 98%.

`NS(=O)(=O)c1ccc(N/N=C2\C(=O)Nc3ccc(C(=O)NCc4ccncc4)cc32)cc1` [GW300657X]: the “Percent Control” value came to 92%.

In the case of `Nc1ncnc2occ(-c3ccc(NC(=O)Nc4cc(C(F)(F)F)ccc4F)cc3)c12` [GW770249X], the “Percent Control” value amounted to 7.8%.

For `NS(=O)(=O)c1ccc(N/N=C2\C(=O)Nc3ccc(Cl)cc32)cc1` [GW280670X], the “Percent Control” value was 100%.

As to `COc1cccc(-c2c[nH]c3c(N/N=C/c4ccncc4)ncnc23)c1` [GW814408X], the “Percent Control” value stood at 61%.

For `COc1ccccc1-c1cc(/C=C2\C(=O)Nc3ncc(Br)cc32)cc(Br)c1O` [GW442130X], the “Percent Control” value came out at 100%.

As to `CC(C)COC(=O)c1ccc2c(c1)/C(=C/Nc1ccc(S(N)(=O)=O)cc1)C(=O)N2` [GW416981X], the “Percent Control” value was determined as 100%.

Consider `CC1=C(C(=O)Nc2ccc3[nH]ncc3c2)C(c2ccc(Cl)c(Cl)c2)CC(=O)N1` (centres unmarked) [GSK299115A], for which the “Percent Control” value stood at 75%.

Consider `COc1ccc(COc2ccc(Cc3cnc(N)nc3N)cc2OC)cc1` [GW632580X], for which the “Percent Control” value stood at 100%.

`COc1cc(C=NNc2ncnc3c2cnn3-c2ccccc2)ccc1O` [GW513184X]: the “Percent Control” value is listed as 100%.

Turning to `Cl.O=C(O[C@H]1CN[C@H](C#Cc2cc3ncnc(Nc4ccc5c(cnn5Cc5ccccc5)c4)c3s2)C1)N1CCOCC1` [GSK200398A], the “Percent Control” value is listed as 100%.
